Assay outcomes from PubChem.
VP16 counter: Gal4-VP16 reporter inhibition counter-screen. Drosophila S2 Gal4-VP16 UAS-luciferase, luminescence, 20 h. Potency, µM (series often up to 53.6 µM), most hits filed as inhibitors. 310,000 compounds, 3.5% hits. AID 2546;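 also: Gal4-VP16 expression switched on by copper sulfate through the metallothionein promoter; nearly all actives have a fitted effect of over 50% in size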
RORgamma inh: inhibitors of mouse ROR gamma transcriptional activity; P51450; Drosophila S2 Gal4-RORgamma UAS-luciferase reporter, 20 h; Potency, µM (series often up to 53.6 µM), hits mostly inhibitors; 310,000 compounds, 5.4% hits; AID 2551; also: nearly all actives have a fitted effect of over 60% in size
Target sequence (P51450 whole entry, looked up, the tested form may be a part): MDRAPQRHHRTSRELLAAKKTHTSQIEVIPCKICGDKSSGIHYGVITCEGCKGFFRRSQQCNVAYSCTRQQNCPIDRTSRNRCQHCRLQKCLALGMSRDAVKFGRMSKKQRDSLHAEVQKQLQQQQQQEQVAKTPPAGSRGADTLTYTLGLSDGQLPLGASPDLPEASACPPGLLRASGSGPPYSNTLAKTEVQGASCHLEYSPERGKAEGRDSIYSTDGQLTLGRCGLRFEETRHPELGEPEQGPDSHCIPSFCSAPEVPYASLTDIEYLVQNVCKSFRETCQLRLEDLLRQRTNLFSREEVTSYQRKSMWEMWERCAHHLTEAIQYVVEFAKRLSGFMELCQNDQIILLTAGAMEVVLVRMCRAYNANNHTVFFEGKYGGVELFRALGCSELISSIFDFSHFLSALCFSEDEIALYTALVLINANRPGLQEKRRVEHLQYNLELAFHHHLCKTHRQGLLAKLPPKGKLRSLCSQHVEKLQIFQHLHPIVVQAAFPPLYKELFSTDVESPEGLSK
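In this cell-based reporter format, copper sulfate (700 uM final) drives Gal4–ROR gamma fusion expression from a metallothionein promoter in Drosophila Schneider cells; compounds preincubated 1 hr, reporter read after 20 hr at ambient temperature.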
TDP1 block: inhibitors of human tyrosyl-DNA phosphodiesterase TDP1; AID 485290; recombinant TDP1, AlphaScreen DNA substrate cleavage; Potency, µM (highest dose often 130 µM), hits mostly inhibitors; 350,000 compounds, 0.28% hits; also: nearly all actives have a fitted effect of over 40% in size
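AlphaScreen read-out: signal falls as enzyme removes the 3' tyrosine-FITC from a 5'-biotinylated DNA oligo (15 nM, 5 min, RT). Enzyme was E. coli-made recombinant Tdp1 at 1 nM, exposed to compound for 15 min beforehand; beads 10 ug/ml, 10 min.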
DT40 TDP1 no CPT: qHTS for Inhibitors of human tyrosyl-DNA phosphodiesterase 1 (TDP1): qHTS in cells in absence of CPT; DT40 Tdp1-/- hTDP1 cells, no CPT, ATP luminescence, 48 h; Potency, µM (highest dose often 46.2 µM), most hits filed as inhibitors; 420,000 compounds, 15% hits; also: nearly all actives have a fitted effect of over 55% in size
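DT40 Tdp1-/-;hTDP1 cells, no CPT (DMSO vehicle only), 400 cells/well; compounds pin-transferred; ≥48 hr, 37 °C; CellTiter-Glo 30 min RT dark, luminescence read.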
DT40 TDP1 CPT: growth inhibition of DT40 Tdp1-/-;hTDP1 cells with camptothecin (screen for TDP1 inhibitors). chicken DT40 Tdp1-/-;hTDP1 cells + 20 nM CPT, ATP luminescence, 48 h. Potency, µM (doses to about 46.2 µM), hits mostly inhibitors. 420,000 compounds, 12% hits. AID 686979; also: nearly all actives have a fitted effect of over 55% in size
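Chicken DT40 Tdp1-/- cells stably complemented with human TDP1 were seeded at 400 cells/well in medium containing 20 nM camptothecin, exposed to pin-transferred compounds, and grown at 37 °C for at least 48 hr. Viability was read as ATP luminescence.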
Each line names hits and unclear results; the compound was inactive in the other large screens. Compounds with a hit are over-represented: about 19% of the library has one in this group of screens. Calls follow the shape of the dose curve; as a rule, active = well fitted curve in the direction sought with a large enough effect; inconclusive = small, poorly fitted or top-dose-only effect, or another doubt; inactive = no such curve, though single readings can be large; an effect the other way counts as inactive or inconclusive.

O=c1oc2ccccc2cc1-c1csc(Nc2nc3c(F)cccc3s2)n1	DT40 TDP1 no CPT 16µM, DT40 TDP1 CPT 15µM
Cc1ccccc1CN1CCN(C(=O)c2cc(-c3ccncc3)nc3ccccc23)CC1	DT40 TDP1 no CPT 12µM, DT40 TDP1 CPT 21µM
Cc1ccc(F)cc1CNC(=O)C1CCC(=O)N(CC2CCCCC2)C1 (configuration not stated)	RORgamma inh inconclusive
COc1ccc(CCNC(=O)c2ccc3c(c2)N(Cc2ccc(Cl)cc2)CCS3)c(OC)c1	none (no result: VP16 counter, RORgamma inh, DT40 TDP1 no CPT, DT40 TDP1 CPT)
S=C(NCCc1ccccc1)Nc1ncccn1	none (no result: VP16 counter, RORgamma inh, TDP1 block)
COc1ccc(C(=O)NCC(=O)OC2CCCCC2=O)cc1 (configuration not stated)	none
O=c1[nH]c2ccc(NCc3ccc(-c4cccc(Cl)c4)o3)cc2[nH]1	DT40 TDP1 no CPT 18.4µM, DT40 TDP1 CPT 29.1µM (no result: VP16 counter, RORgamma inh)
CCC(=O)Nc1nnc(S(=O)(=O)N(C)c2ccccc2)s1	none (no result: TDP1 block)
CC(=O)Nc1ccc(S(=O)(=O)N(Cc2cccnc2)Cc2cc3ccccc3[nH]c2=O)cc1	DT40 TDP1 no CPT 18µM, DT40 TDP1 CPT 16µM
CCN(CC)S(=O)(=O)c1cc(NC(=O)C(=O)c2c(-c3ccccc3)cc3ccccn23)ccc1C	DT40 TDP1 no CPT 23µM, DT40 TDP1 CPT 21µM
COc1ccc(NC(=O)C2=C(C)Nc3c(C(=O)Nc4ccc(C)cc4)cnn3C2c2cc(OC)ccc2OC)cc1 (configuration not stated)	DT40 TDP1 no CPT inconclusive (no result: VP16 counter, RORgamma inh)
Cc1nc2ccccc2nc1OCC(=O)Nc1ccccc1	none
NS(=O)(=O)c1ccc(S(=O)(=O)N2CCCC2)cc1	none
CCCCCCOC(=O)C(C#N)c1nc2ccccc2nc1N1CCOCC1 (configuration not stated)	DT40 TDP1 no CPT 18.4µM, DT40 TDP1 CPT inconclusive
COC(=O)c1oc2ccc(Cl)cc2c1N	none
COc1ccc2c(c1)CCc1c(C(=O)Nc3c(C)nn(Cc4ccccc4)c3C)noc1-2	VP16 counter inconclusive, RORgamma inh inconclusive, DT40 TDP1 no CPT 9.2µM, DT40 TDP1 CPT 9.2µM
COc1ccc(N2C(=O)c3ccc(C(=O)Nc4cc(OC)ccc4OC)cc3C2=O)cc1	none (no result: TDP1 block)
O=c1c2ccccc2nnn1CSc1nnc(C2COc3ccccc3O2)n1-c1ccccc1 (configuration not stated)	DT40 TDP1 no CPT inconclusive, DT40 TDP1 CPT 21µM
COc1ccc2oc(=O)c(C(=O)Nc3cccc(C)c3)cc2c1	VP16 counter inconclusive, RORgamma inh 2.2µM, DT40 TDP1 CPT inconclusive
Cn1c(C(=O)N2CCCC(C(=O)NCc3ccc4c(c3)OCO4)C2)cc2sccc21 (configuration not stated)	DT40 TDP1 no CPT 23µM, DT40 TDP1 CPT inconclusive
CC1CCCCN1c1ncnc2ccccc12 (configuration not stated)	VP16 counter inconclusive, RORgamma inh inconclusive, DT40 TDP1 no CPT 10.3µM, DT40 TDP1 CPT 23.1µM
Cc1ccc(CCNC(=O)C2CCCN(C(=O)c3cc4sccc4n3C)C2)cc1 (configuration not stated)	DT40 TDP1 no CPT inconclusive
O=C(CSc1nnc(-c2c[nH]c3ccccc23)o1)N1c2ccccc2CCc2ccccc21	RORgamma inh inconclusive, DT40 TDP1 no CPT 16µM, DT40 TDP1 CPT 16µM
COc1ccc(-c2oc3ccc(-c4ccc(OC)nc4)cc3c2C#CC2(O)CCCCC2)cc1	DT40 TDP1 no CPT inconclusive, DT40 TDP1 CPT inconclusive (no result: TDP1 block)
COc1ccccc1NC(=O)CSc1nc(O)c(Cc2ccccc2)c(=O)[nH]1	none
O=C(NNc1ncc(C(F)(F)F)cc1Cl)c1c(Cl)cccc1Cl	VP16 counter 2.8µM, RORgamma inh 0.89µM, DT40 TDP1 no CPT 4.1µM, DT40 TDP1 CPT 4.1µM
COc1ccc(N2CCN(C(=O)CCNS(=O)(=O)c3ccc(Br)s3)CC2)cc1	RORgamma inh inconclusive, DT40 TDP1 no CPT inconclusive, DT40 TDP1 CPT 13µM
Cc1nc2ccccn2c1C(=O)N=Nc1c(O)n(CCC(C)C)c2ccccc12	DT40 TDP1 no CPT 7.3µM, DT40 TDP1 CPT 7.3µM
COc1ccc(OC)c(NC(=O)c2oc3c(c2C)C(O)CC(C)(C)C3)c1 (configuration not stated)	DT40 TDP1 no CPT inconclusive, DT40 TDP1 CPT 15µM
O=c1[nH]c2ccc(NCc3ccc(-c4ccc(Br)cc4)o3)cc2[nH]1	none (no result: VP16 counter, RORgamma inh)
COc1ccc(CCn2c(C(C)C)nc3c(c(=O)c4ccccc4n3C)c2=O)cc1	DT40 TDP1 no CPT 12µM, DT40 TDP1 CPT 16µM
Cn1cc(Cl)c(C(=O)Nc2nccs2)n1	none (no result: TDP1 block)
CC1CCCN(C(=O)c2ccc3c(=O)n(Cc4ccc5c(c4)OCO5)c(=S)[nH]c3c2)C1 (configuration not stated)	VP16 counter inconclusive, RORgamma inh 7.9µM, DT40 TDP1 no CPT 23µM, DT40 TDP1 CPT 16µM
CCOC(=O)c1sc(Nc2ccc(C)cc2C)nc1C	VP16 counter inconclusive, DT40 TDP1 no CPT 16µM, DT40 TDP1 CPT inconclusive
NS(=O)(=O)c1ccc(CCNC(=O)c2ccc([N+](=O)[O-])s2)cc1	DT40 TDP1 no CPT inconclusive, DT40 TDP1 CPT 16µM (no result: TDP1 block)
Cc1ccc(Cl)cc1N1CCN(C(=O)CCC(=O)Nc2ccc3nc(N4CCC(C)CC4)cc(C)c3c2)CC1	DT40 TDP1 no CPT 13µM, DT40 TDP1 CPT 23µM (no result: VP16 counter, RORgamma inh)
CN(CC(=O)Nc1ccc(Cl)c(C(F)(F)F)c1)C(=O)c1ccc(S(=O)(=O)N2CCOCC2)cc1	DT40 TDP1 no CPT 6.5µM, DT40 TDP1 CPT 4.6µM (no result: VP16 counter, RORgamma inh, TDP1 block)
Cc1ccc(CNC(=O)CSc2nc3ccsc3c(=O)n2Cc2ccccc2F)cc1	none (no result: VP16 counter, RORgamma inh)
COc1ccccc1NC(=S)NC(=O)CCc1ccccc1	VP16 counter 10µM, RORgamma inh 13µM
O=C1c2ccccc2NC(c2ccccc2)N1Cc1ccco1 (configuration not stated)	none
COc1cc(CNCCc2ccccc2)ccc1OCc1ccc(Cl)nc1	DT40 TDP1 no CPT inconclusive, DT40 TDP1 CPT inconclusive
COc1cc(OC)c(C(=O)OCC(=O)Nc2c(C)n(C)n(-c3ccccc3)c2=O)cc1OC	none (no result: VP16 counter, RORgamma inh)
CCn1ccc2cc(S(=O)(=O)N3CCCN(C(=O)Nc4ccccc4OC)CC3)ccc21	none (no result: VP16 counter, RORgamma inh, DT40 TDP1 no CPT, DT40 TDP1 CPT)
CCN1CCc2c(sc(NC(=O)c3ccc(S(=O)(=O)N4CC(C)OC(C)C4)cc3)c2C(N)=O)C1 (configuration not stated)	none
